High-throughput results (PubChem BioAssay)
Compounds with a hit are over-represented: about 9.3% of the library has one in this group of screens.
NPC1 promoter act – activates the NPC1 promoter; Huh7 NPC1 promoter luciferase reporter, 24 h; Potency, µM (doses to about 9.22 µM), usual class: activators; 320,000 tested, 2.4% active; note: nearly all actives have a fitted effect of over 60% in size
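NPC1 promoter–luciferase Huh7 cells; 24 h compound; luminescence.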
ELG1 genotox – inducers of genotoxicity in HEK293T ELG1-luciferase cells; HEK293T ELG1-luciferase reporter, luminescence, 16 h; Potency, µM (top dose mostly 46 µM), actives largely listed as activators; 330,000 tested, 1.3% active; AID 504466; note: nearly all actives have a fitted effect of over 60% in size
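Genotoxic stress is detected as increased luminescence from luciferase-tagged ELG1 in HEK293T cells, measured with ONE-Glo after a 16 hr treatment at 37 °C.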
FLuc modulator – counter-screen for miR-21 project: firefly luciferase inhibitors or activators. 360,000 tested, 6.9% active. Potency, µM (top dose mostly 57.5 µM), usual class: inhibitors. purified FLuc, Km substrates, luminescence inhibition. P08659; note: nearly all actives have a fitted effect of over 55% in size
Target sequence (P08659 whole entry, looked up): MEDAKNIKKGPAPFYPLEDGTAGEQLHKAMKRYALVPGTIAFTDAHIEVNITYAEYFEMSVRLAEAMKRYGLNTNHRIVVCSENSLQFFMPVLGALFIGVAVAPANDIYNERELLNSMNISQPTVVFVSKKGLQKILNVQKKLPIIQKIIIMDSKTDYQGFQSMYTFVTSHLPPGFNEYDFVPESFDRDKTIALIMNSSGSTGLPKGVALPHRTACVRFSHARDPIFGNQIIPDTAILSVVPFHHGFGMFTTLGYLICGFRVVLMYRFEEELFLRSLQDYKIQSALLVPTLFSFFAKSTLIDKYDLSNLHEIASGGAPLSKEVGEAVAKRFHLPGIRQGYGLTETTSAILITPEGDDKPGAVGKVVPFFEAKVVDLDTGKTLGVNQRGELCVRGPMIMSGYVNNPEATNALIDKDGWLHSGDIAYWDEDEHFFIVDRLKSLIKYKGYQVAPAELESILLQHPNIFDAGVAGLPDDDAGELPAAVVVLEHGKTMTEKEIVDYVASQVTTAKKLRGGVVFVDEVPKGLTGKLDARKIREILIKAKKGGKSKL
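Purified P. pyralis luciferase (10nM final) with 10uM D-luciferin and 10uM ATP (Km levels) in 50mM Tris acetate pH 7.5, 10mM Mg acetate, 0.01% Tween-20, 0.05% BSA; qHTS 6-point titration, ~60 µM downward; luminescence read.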
SMN2 splice up – SMN2 splice variant enhancement; Potency, µM (doses to about 46.1 µM), actives largely listed as activators; AID 1458; 210,000 tested, 2.8% active; HEK293 SMN2-luciferase splicing reporter, luminescence, 30-36 h; note: nearly all actives have a fitted effect of over 55% in size
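HEK293 cells carry an SMN2 minigene-luciferase reporter in which exon 7 inclusion puts luciferase in frame. Cells were seeded at 2000 cells/well, attached for 10-12 hours, then exposed to compounds for 30-36 hours at 37C before ONE-Glo luminescence.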
ELG1 repair inh – inhibitors of ELG1-dependent DNA repair in HEK293T cells. HEK293T ELG1-luciferase reporter, luminescence, 16 h; DNA damage induced by 5-fluorouridine. Potency, µM (doses to about 46.1 µM), usual class: inhibitors. 330,000 tested, 2.3% active. AID 504467; note: nearly all actives have a fitted effect of over 55% in size
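In this reporter screen, reduction of luminescence relative to DMSO vehicle indicated activity. Compounds and 5-fluorouridine were added together to 2,000 cells per well, incubated for 16 hr at 37 °C, then developed with ONE-Glo.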
Rab9 prom act – activators of Rab9 promoter. Huh7 Rab9 promoter-luciferase reporter, luminescence, 24 h. Potency, µM (top dose mostly 9.22 µM), actives largely listed as activators. 320,000 tested, 2.8% active; note: nearly all actives have a fitted effect of over 60% in size
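Huh7 cells stably carrying a Rab9 promoter-luciferase reporter, 1500 cells per well in OP-MEM I with 10% FBS, treated with compound 24 hours at 37C. Luciferase activity read by luminescence after 10 minutes with Amplite reagent.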
Numbers stand for hits; [ ] = dose if it differs, or a comment. Calls come from the whole dose curve; as a rule, active = well fitted curve in the direction sought with a large enough effect; inconclusive = small, poorly fitted or top-dose-only effect, or another doubt; inactive = no such curve, though single readings can be large; an effect the other way counts as inactive or inconclusive.

CCOc1ccc(-c2noc(CSc3nnc(-c4ccccc4)n3-c3ccccc3)n2)cc1 was read as FLuc modulator inactive and SMN2 splice up inactive.
Screening CC(C)CC(=O)Nc1ncc([N+](=O)[O-])s1 returned NPC1 promoter act inactive, ELG1 genotox inactive, FLuc modulator inconclusive, ELG1 repair inh inconclusive and Rab9 prom act inactive.
For COc1ccc(-n2nc([N+](=O)[O-])c(=NCCC3=CCCCC3)n2O)cc1 the results were NPC1 promoter act inconclusive, ELG1 genotox inconclusive, FLuc modulator inconclusive, SMN2 splice up inconclusive, ELG1 repair inh inconclusive and Rab9 prom act 3.5µM.
`COc1ccccc1N1CCN(Cc2nc(N)nc(Nc3ccc(C)c(Cl)c3)n2)CC1` gave NPC1 promoter act inactive, ELG1 genotox inactive, FLuc modulator inactive, SMN2 splice up inactive, ELG1 repair inh 14.6µM and Rab9 prom act inactive.
Screening CC(C)(C)c1ccc(OCC(=O)N2CCN(c3ccccn3)CC2)cc1 returned NPC1 promoter act inactive, ELG1 genotox inactive, FLuc modulator 12µM, ELG1 repair inh inconclusive and Rab9 prom act inactive.
`Cc1ccc(N(C)S(=O)(=O)c2cccc(C(=O)OCC(=O)c3c(N)n(C)c(=O)n(C)c3=O)c2)cc1` gave ELG1 genotox inactive and ELG1 repair inh 16µM.
For O=C(O)CSc1n[nH]c(=O)[nH]c1=O the results were SMN2 splice up inactive[9.22 µM].
For NC(=O)c1cnn(-c2ccc3ccccc3c2)c1N the results were NPC1 promoter act inactive, ELG1 genotox inconclusive, FLuc modulator inconclusive, SMN2 splice up 18µM, ELG1 repair inh inconclusive and Rab9 prom act 4µM.
Screening S=C(c1ccc(N2CCOCC2)cc1)N1CCCCC1 returned NPC1 promoter act inactive, ELG1 genotox inactive, FLuc modulator inactive, SMN2 splice up inactive, ELG1 repair inh inactive and Rab9 prom act inactive.
c1ccc(CCNc2nc3ccccc3s2)cc1 was read as NPC1 promoter act inconclusive, ELG1 genotox inconclusive, FLuc modulator 19µM, SMN2 splice up inactive, ELG1 repair inh inconclusive and Rab9 prom act inconclusive.
CC(=O)Nc1ccc(CNc2ncnc3ccc(-c4c(C)noc4C)cc23)cc1 was read as NPC1 promoter act inactive, ELG1 genotox 4.1µM, FLuc modulator inactive, ELG1 repair inh inconclusive and Rab9 prom act inactive.
Cc1ccccc1N(C(=O)c1snc(C(N)=O)c1N)C(C(=O)NCc1ccccc1)c1ccc(O)cc1 (stereo unspecified) was read as NPC1 promoter act inactive, ELG1 genotox inactive, FLuc modulator inactive, ELG1 repair inh inconclusive and Rab9 prom act inactive.
CCCCCCCCC#Cc1nc(C)ccc1OC was read as ELG1 genotox inactive and ELG1 repair inh inactive.
`CC(=O)C1=C(C)NC(=O)CC1c1ccccc1Cl` (stereo unspecified) gave NPC1 promoter act inactive, ELG1 genotox inactive, FLuc modulator inactive, SMN2 splice up inactive, ELG1 repair inh inactive and Rab9 prom act inactive.
`Cc1nc(-c2ccc(Cl)cc2)sc1C(=O)NNC(=O)C(C)C` gave NPC1 promoter act inactive, ELG1 genotox inactive, FLuc modulator inactive, ELG1 repair inh inactive and Rab9 prom act inactive.
Screening Cc1ccc(NC(=O)c2sccc2C)cc1S(=O)(=O)N(C)C returned NPC1 promoter act inactive, ELG1 genotox inactive, FLuc modulator 19µM, SMN2 splice up inactive, ELG1 repair inh inactive and Rab9 prom act inactive.
`c1ccc(-c2cn(C[C@H]3CC[C@@H]([C@@H]4CC[C@H](Cn5cc(-c6ccccc6)nn5)O4)O3)nn2)cc1` gave NPC1 promoter act inactive, ELG1 genotox inactive, FLuc modulator inactive, ELG1 repair inh inactive and Rab9 prom act inactive.
Screening COc1cc(/C=N/Nc2ccccn2)ccc1OCC(C)C returned NPC1 promoter act inconclusive, ELG1 genotox inactive, FLuc modulator 2.69µM, SMN2 splice up inconclusive, ELG1 repair inh inconclusive and Rab9 prom act inconclusive.
For Cn1cccc1CC(=O)N/N=C/c1cccc2ccccc12 the results were NPC1 promoter act inactive, ELG1 genotox inactive, FLuc modulator inactive, SMN2 splice up inactive, ELG1 repair inh inactive and Rab9 prom act inactive.
Screening Cc1ccc(-c2cc(C(=O)NCc3ccccn3)no2)cc1 returned NPC1 promoter act inconclusive, ELG1 genotox 13µM, FLuc modulator 17µM, SMN2 splice up 28µM, ELG1 repair inh inconclusive and Rab9 prom act inconclusive.
`Cc1ccc(-n2cc(CN3CCN(c4ccccn4)CC3)c(-c3ccc(F)cc3)n2)cc1` gave NPC1 promoter act inactive, ELG1 genotox inactive, FLuc modulator 15.1µM, ELG1 repair inh inactive and Rab9 prom act inactive.
For Cc1ccc(C(=O)NN2C(=O)/C(=C/c3cn(C)c4ccccc34)SC2=S)cc1 the results were NPC1 promoter act inactive, ELG1 genotox inactive, FLuc modulator inconclusive, SMN2 splice up inactive, ELG1 repair inh inactive and Rab9 prom act inactive.
For O=C(O/N=C1\CCS(=O)(=O)c2sccc21)c1ccccc1 the results were NPC1 promoter act inactive, ELG1 genotox inactive, FLuc modulator 2.69µM, SMN2 splice up inactive, ELG1 repair inh inactive and Rab9 prom act inactive.
Screening Cc1cc(O)c(C(C)C)cc1C1(c2cc(C(C)C)c(O)cc2C)OC(=O)c2ccccc21 returned NPC1 promoter act inactive, ELG1 genotox inactive, FLuc modulator inactive, SMN2 splice up inactive[9.22 µM], ELG1 repair inh 16µM and Rab9 prom act inactive.
COC(=O)c1cccc(CSC(=S)N2CCCC2)c1 was read as NPC1 promoter act inactive, ELG1 genotox inactive, FLuc modulator inconclusive, ELG1 repair inh inactive and Rab9 prom act inactive.
For COc1ccccc1Cn1nnc2c(=O)[nH]c(C3CCN(C(=O)c4ccc(F)cc4)CC3)nc21 the results were NPC1 promoter act inactive, ELG1 genotox inactive, FLuc modulator inactive, SMN2 splice up inactive, ELG1 repair inh inconclusive and Rab9 prom act inactive.
For C[n+]1c(/C=C/c2ccc(O)cc2)ccc2ccccc21 the results were NPC1 promoter act inactive, ELG1 genotox inactive, FLuc modulator 13µM, ELG1 repair inh inactive and Rab9 prom act inactive.
`CCc1ccc(OCC(=O)NC(=S)Nc2cccc(CO)c2)c(Br)c1` gave NPC1 promoter act 1.8µM, ELG1 genotox inconclusive, FLuc modulator 6µM, SMN2 splice up 13µM, ELG1 repair inh inconclusive and Rab9 prom act 2.8µM.
For Cc1ccc(/C=N/Nc2nc3ccccc3s2)o1 the results were NPC1 promoter act inconclusive, ELG1 genotox 0.82µM, FLuc modulator 0.85µM, SMN2 splice up 2µM, ELG1 repair inh inconclusive and Rab9 prom act inconclusive.
For COc1cccc(-c2cc(C(=O)NN3CCOCC3)c3ccccc3n2)c1 the results were NPC1 promoter act inactive, ELG1 genotox inactive, FLuc modulator inactive, SMN2 splice up inactive, ELG1 repair inh inactive and Rab9 prom act inactive.
`CCn1c(/C=C/c2c[nH]c3ccccc23)nc2ccccc2c1=O` gave NPC1 promoter act 1.6µM, ELG1 genotox 2.6µM, FLuc modulator 5.4µM, ELG1 repair inh inconclusive and Rab9 prom act 1.4µM.
Screening O=C(NNc1ncnc2c1cnn2-c1ccccc1)c1cccs1 returned NPC1 promoter act inactive, ELG1 genotox inactive, FLuc modulator inconclusive, SMN2 splice up inactive, ELG1 repair inh inactive and Rab9 prom act inactive.
